The structures appear in SMILES notation.

The assay has as its system Toxoplasma gondii RH 2F1 tachyzoites (intracellular in HFF). The assay is described as follows: parasite survival relative to DMSO control; higher = less antiparasitic activity, active = 20 or less. The following applies: 1 µM; 72 h. Summed up: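 Intracellular Toxoplasma gondii RH-2F1 tachyzoites, which express β-galactosidase, were grown in HFF cells (5 × 10^3 cells/well, 96-well plates) infected with 5 × 10^3 parasites in D2 medium for 3 h, then treated with compound at 1 μM for 72 h at 37°C in 5% CO2. Cells were lysed for 15 min, then CPRG was added and absorbance read at 570 nm after 30 min. Survival is the signal as a percentage of DMSO-treated infected controls, from 2 or more biological replicates.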
With `O=C(Nc1nnc(-c2ccc(Cl)cc2)o1)c1nc2ccccc2s1`, the parasite survival is 62.5% (inactive).
Next, `Nc1c(C(=O)NCc2ccco2)c2nc3ccccc3nc2n1CCN1CCCCC1`: 37% (inactive).
In the case of `CO[C@@]1(NC(=O)Cc2cccs2)C(=O)N2C(C(=O)O)=C(COC(N)=O)CS[C@@H]21`, the parasite survival was 61.6% (inactive).
With `CCc1cc(O)c(Oc2ccc(C(N)=O)cc2F)cc1F`, the parasite survival is 71.5% (inactive).
Consider `Cc1ccn2c(C(=O)NCc3ccccc3)c(C)nc2c1`, for which the parasite survival was 49.6% (inactive).
With `O=[N+]([O-])/C(Br)=C/c1ccc(Br)o1`, the parasite survival was 26.6% (inactive).
In the case of `Nc1ccc(-c2nc3cc(C(F)(F)F)ccc3n2C23CC4CC(CC(C4)C2)C3)cc1` it was 53% (inactive); in that of `CN(C(=O)C1(c2ccc(Cl)cc2)CCC1)c1ccccc1`, 83.6% (inactive).
`CN1C(=O)C(c2ccccc2)C(=O)N(c2ccccc2)c2cc(C(F)(F)F)ccc21` (centres undefined): the parasite survival was 79.5% (inactive).
For `O=P(O)(O)C(CCCc1cccc(Oc2ccccc2)c1)S(=O)(=O)O` (centres undefined), the parasite survival is 65.2% (inactive).
In the case of `Cc1nc(N(C)C(=O)Cc2ccc(-c3ccccn3)cc2)sc1S(N)(=O)=O` it was 72.8% (inactive); in that of `Cc1nc2ccc(Cl)cc2c(-c2ccccc2)c1CC(=O)O`, 79.3% (inactive).
For the compound `O=C(NN1C(=O)[C@@H]2[C@@H]3C=C[C@@H]([C@H]4C[C@@H]34)[C@@H]2C1=O)c1ccc(C(F)(F)F)cc1`, the parasite survival is 66.1% (inactive).
In the case of `O=C(NNC(=S)Nc1ccc(Cl)cc1)c1ccncc1` it was 65% (inactive); in that of `CN(C)c1[nH]c(=O)ncc1F`, 36.6% (inactive); in that of `O=C(Nc1nnc(-c2ccccc2)o1)c1ccc(F)cc1`, 52.8% (inactive).
Consider `Cn1cc(NC(=O)c2cc(NC(=O)c3ccc(/C=C/c4cnc5ccccc5c4)cc3)cn2C)cc1C(=O)NCCN1CCOCC1`, for which the parasite survival is 12.8% (active).
Next, `O=c1nc(N2CCN(CC3CCCCC3)CC2)sc2c([N+](=O)[O-])cc(C(F)(F)F)cc12`: 43.6% (inactive); `NC(=O)c1ccc(I)c([N+](=O)[O-])c1`: 59.1% (inactive).
In the case of `O=C(c1cc(O)nc2ccccc12)N1CCN(c2ccccc2)CC1` it was 77.5% (inactive); in that of `O=C(NCc1ccccc1Cl)c1cnc2ccccc2n1`, 45.6% (inactive).
In the case of `Cc1cc(CCCOc2c(C)cc(-c3noc(C(F)(F)F)n3)cc2C)on1` it was 67.2% (inactive); in that of `Nc1nc(Nc2ccc3nc(-c4ccc(F)cc4)cc(N)c3c2)cc(-c2ccccc2)n1`, 4.03% (active).
On to `CCNC(=O)Nc1cc2c(-c3ccnc(C)c3)ccc(CNC(=O)OC)c2cn1`, for which the parasite survival was 31.9% (inactive).
`CCc1nc(N)nc(N)c1C#CC(C)c1cc(OC)cc(-c2ccncc2)c1` (centres undefined): the parasite survival is 4.08% (active).
With `O=[N+]([O-])c1cn2c(n1)OC[C@@H](OCc1ccc(OC(F)(F)F)cc1)C2`, the parasite survival is 45.2% (inactive).
With `CCOC(=O)/C=C/[C@H](C[C@@H]1CCNC1=O)NC(=O)[C@H](CC)n1cccc(NC(=O)c2cc(C)on2)c1=O`, the parasite survival is 63.3% (inactive).
In the case of `COc1ccc(C[C@@H](C)[C@@H](C)Cc2ccc(OC)c(OC)c2)cc1OC`, the parasite survival was 77.7% (inactive).
`COCCn1cnc2c(O)nc(Nc3ccccc3)nc21`: the parasite survival is 67% (inactive).
In the case of `FC(F)(F)c1cc(C(F)(F)F)c2ccc3nc(-c4nnco4)cn3c2n1` it was 77.8% (inactive); in that of `COc1ccc(OCc2ccc(COc3c(Cl)cccc3Cl)cc2)c(Cl)c1`, 72% (inactive); in that of `Cc1oncc1C(=O)Nc1ccc(C(F)(F)F)cc1`, 77.7% (inactive).
In the case of `NC(=O)[C@@H]1CC[C@@H]2CN1C(=O)N2OS(=O)(=O)O` it was 39% (inactive).
Turning to `NC1(C(=O)O)CCP(=O)(O)CC1` (centres undefined), the parasite survival is 77.4% (inactive).
Next, `CC[C@@]1(O)C(=O)OCc2c1cc1n(c2=O)Cc2cc3c(CN(C)C)c(O)ccc3nc2-1`: 50.5% (inactive); `CCN(CC)CCn1c(=N)n(CC(O)COc2ccc(Cl)cc2Cl)c2ccccc21` (centres undefined): 26.7% (inactive).
In the case of `CC(C)(C)OC(=O)NCc1ccc(C(=O)N[C@H]2CCOC2=O)cc1` it was 35% (inactive); in that of `CC(C)(C)NC(=O)[C@@H]1CN(Cc2cnc3occc3c2)CCN1C[C@@H](O)C[C@@H](Cc1ccccc1)C(=O)N[C@H]1c2ccccc2C[C@H]1O`, 58.1% (inactive); in that of `CSC[C@H]1CN(Cc2c[nH]c3c(N)ncnc23)C[C@@H]1O`, 45.9% (inactive).

For the origin of these results see the supplement of paper PMC10941209.
